Of roughly 8,800 targets only a part is listed; those with a hit were picked by preference. About 0.5% of all pairs of compound and target were hits.

UniProt Q8TBX8, sequence (Q8TBX8 whole entry, looked up): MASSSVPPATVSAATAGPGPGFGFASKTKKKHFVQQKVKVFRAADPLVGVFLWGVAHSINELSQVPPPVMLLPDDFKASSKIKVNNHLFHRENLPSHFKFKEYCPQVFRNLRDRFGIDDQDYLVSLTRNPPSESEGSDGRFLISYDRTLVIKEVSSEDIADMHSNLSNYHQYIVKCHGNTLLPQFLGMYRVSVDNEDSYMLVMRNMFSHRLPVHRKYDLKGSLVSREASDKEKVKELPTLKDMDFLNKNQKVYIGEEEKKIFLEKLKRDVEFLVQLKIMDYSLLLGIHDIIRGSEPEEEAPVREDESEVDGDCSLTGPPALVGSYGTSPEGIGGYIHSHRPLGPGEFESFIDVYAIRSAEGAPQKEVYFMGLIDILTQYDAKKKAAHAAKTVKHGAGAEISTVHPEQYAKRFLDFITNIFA
UniProt Q8WUM4, sequence (Q8WUM4 whole entry, looked up): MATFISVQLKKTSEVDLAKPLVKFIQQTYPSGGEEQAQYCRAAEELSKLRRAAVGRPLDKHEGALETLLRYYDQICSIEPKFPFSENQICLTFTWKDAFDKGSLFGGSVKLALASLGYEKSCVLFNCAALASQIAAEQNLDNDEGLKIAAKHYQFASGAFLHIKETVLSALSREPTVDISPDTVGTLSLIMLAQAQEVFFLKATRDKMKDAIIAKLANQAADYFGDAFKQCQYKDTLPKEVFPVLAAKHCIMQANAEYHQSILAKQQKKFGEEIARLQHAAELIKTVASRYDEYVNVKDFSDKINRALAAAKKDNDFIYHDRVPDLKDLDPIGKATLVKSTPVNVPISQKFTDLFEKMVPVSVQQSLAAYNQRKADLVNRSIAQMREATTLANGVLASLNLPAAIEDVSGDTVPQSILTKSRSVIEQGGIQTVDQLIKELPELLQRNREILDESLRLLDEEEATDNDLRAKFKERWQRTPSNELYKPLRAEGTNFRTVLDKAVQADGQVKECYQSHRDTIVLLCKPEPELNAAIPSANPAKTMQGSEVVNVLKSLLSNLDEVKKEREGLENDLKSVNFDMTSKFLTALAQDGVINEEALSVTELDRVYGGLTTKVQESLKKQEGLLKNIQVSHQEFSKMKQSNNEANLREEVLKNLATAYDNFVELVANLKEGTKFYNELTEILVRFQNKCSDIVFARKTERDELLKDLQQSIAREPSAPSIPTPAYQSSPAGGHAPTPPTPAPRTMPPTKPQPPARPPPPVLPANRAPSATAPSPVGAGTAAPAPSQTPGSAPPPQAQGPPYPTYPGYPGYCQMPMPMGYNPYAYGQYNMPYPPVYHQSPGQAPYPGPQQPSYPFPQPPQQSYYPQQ
UniProt P0C869, sequence (P0C869 whole entry, looked up): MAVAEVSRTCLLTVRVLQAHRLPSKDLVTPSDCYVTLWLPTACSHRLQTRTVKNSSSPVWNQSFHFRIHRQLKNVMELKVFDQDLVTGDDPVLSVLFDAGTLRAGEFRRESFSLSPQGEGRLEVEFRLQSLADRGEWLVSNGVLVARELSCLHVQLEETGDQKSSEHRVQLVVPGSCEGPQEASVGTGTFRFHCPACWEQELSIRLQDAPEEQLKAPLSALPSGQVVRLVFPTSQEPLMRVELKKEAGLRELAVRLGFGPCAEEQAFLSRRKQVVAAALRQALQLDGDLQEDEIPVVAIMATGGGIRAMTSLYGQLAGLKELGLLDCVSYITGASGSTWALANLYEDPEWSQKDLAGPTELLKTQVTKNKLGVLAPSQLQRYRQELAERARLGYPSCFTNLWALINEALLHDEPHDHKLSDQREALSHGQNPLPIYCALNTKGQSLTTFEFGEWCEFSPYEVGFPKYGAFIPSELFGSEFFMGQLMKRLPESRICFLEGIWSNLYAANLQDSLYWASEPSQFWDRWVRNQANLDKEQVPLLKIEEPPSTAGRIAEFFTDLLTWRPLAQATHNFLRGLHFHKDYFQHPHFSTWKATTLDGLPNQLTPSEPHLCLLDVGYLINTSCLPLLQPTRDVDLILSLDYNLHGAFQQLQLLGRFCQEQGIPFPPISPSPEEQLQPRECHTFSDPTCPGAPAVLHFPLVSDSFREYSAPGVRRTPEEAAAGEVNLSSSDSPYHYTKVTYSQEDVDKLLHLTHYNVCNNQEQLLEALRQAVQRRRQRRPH
UniProt Q6P996, sequence (Q6P996 whole entry, looked up): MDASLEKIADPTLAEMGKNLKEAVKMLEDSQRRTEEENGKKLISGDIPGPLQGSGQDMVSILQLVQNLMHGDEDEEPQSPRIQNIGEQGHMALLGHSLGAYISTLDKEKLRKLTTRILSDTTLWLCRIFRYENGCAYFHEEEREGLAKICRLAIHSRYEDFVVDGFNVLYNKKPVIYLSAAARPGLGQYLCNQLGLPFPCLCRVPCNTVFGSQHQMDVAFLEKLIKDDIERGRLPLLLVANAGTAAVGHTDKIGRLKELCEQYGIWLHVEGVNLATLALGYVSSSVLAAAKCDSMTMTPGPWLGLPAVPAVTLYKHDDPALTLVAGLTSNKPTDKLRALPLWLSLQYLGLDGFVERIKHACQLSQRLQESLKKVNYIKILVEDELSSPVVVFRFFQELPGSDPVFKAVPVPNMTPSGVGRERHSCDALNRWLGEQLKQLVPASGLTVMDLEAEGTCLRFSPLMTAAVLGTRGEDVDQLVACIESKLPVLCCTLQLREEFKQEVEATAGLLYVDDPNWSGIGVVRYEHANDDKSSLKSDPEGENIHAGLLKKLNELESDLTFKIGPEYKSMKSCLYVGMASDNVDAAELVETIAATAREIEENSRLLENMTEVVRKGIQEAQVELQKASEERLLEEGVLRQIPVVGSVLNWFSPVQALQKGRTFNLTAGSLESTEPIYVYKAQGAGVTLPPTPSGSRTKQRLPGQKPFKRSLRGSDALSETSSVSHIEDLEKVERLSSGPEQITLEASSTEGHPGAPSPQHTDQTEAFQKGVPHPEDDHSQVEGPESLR
UniProt P28328, sequence (P28328 whole entry, looked up): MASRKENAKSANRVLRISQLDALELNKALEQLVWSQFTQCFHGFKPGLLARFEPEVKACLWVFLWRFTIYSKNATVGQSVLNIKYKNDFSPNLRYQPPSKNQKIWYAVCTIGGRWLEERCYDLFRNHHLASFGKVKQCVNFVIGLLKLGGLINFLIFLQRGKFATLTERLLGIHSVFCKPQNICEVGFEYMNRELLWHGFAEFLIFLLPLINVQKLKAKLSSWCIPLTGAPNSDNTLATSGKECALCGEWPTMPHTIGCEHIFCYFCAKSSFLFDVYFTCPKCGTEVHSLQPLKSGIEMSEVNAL
UniProt P31323, sequence (P31323 whole entry, looked up): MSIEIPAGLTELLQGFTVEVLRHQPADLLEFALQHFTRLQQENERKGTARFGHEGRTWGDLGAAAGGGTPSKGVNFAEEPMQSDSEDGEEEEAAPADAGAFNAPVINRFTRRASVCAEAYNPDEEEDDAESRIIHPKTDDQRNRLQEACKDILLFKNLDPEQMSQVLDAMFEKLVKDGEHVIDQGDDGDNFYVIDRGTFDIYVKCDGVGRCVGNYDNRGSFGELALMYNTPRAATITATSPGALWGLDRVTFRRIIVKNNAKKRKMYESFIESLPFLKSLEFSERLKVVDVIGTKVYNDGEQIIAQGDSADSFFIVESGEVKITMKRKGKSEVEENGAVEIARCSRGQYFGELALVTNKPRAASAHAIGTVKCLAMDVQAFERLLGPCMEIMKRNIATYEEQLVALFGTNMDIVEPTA
UniProt Q96C36, sequence (Q96C36 whole entry, looked up): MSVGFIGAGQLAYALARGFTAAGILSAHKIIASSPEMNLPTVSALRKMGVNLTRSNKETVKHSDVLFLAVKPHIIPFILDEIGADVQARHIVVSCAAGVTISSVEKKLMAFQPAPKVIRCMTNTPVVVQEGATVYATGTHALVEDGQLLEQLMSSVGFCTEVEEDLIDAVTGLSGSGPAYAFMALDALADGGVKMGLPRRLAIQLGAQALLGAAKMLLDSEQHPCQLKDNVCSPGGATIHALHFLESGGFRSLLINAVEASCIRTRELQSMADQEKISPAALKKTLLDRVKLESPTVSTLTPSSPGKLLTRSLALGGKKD
UniProt P0CAP2, sequence (P0CAP2 whole entry, looked up): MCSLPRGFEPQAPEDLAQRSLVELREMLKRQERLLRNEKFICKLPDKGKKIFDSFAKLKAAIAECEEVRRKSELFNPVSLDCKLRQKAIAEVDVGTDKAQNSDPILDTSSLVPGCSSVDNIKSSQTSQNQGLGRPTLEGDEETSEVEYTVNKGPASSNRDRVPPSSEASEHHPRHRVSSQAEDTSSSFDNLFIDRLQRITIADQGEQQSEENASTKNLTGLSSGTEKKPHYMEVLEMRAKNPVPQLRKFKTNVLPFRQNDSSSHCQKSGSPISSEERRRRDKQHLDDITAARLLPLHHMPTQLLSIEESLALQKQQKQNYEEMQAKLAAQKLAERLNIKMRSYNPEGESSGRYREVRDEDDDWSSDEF

Compound in this test: O=C1NC(=O)C(c2cnc3ccccn23)=C1c1cn2c3c(cc(F)cc13)CN(C(=O)N1CCCCC1)CC2
Description: log2 fold change, soluble protein after heating vs DMSO (PISA); higher = thermal stabilisation; K562 lysate, 10 uM; active = over 0.2 and 3.5 SD of the protein, either way, in both replicates (recomputed). The procedure, abridged: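 Soluble protein was defined as the supernatant remaining after 21,000xg for 90 min, following pooling of heated aliquots and adjustment to 0.5% NP-40 at 4°C. Before that, crude K562 extract at 1 mg/mL protein in PBS pH 7.4 with 1 mM MgCl2 was treated with 10 μM compound for 30 min and heated for 3 min across 48°C-58°C. Quantification used TMTpro 16plex LC-MS/MS with channel sums equalised, and values are log-two fold changes in thermal stability relative to solvent controls from duplicates.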
Consider PIK3CD (UniProt O00329), for which the log2 fold change was -0.004 (inactive).

As to PIAS2 (UniProt O75928), the log2 fold change is -0.054 (inactive). As to PDAP1 (UniProt Q13442), the log2 fold change is -0.004 (inactive). On to PTPN23 (UniProt Q9H3S7), for which the log2 fold change is 0 (inactive). For the target PIP4K2C (UniProt Q8TBX8), the log2 fold change is 0.063 (inactive).

PDCD6IP (UniProt Q8WUM4): the log2 fold change is 0.009 (inactive).

With PRIM1 (UniProt P49642), the log2 fold change is 0.024 (inactive). On to PPCDC (UniProt Q96CD2), for which the log2 fold change was -0.015 (inactive). On to PDXDC1 (UniProt Q6P996), for which the log2 fold change is 0.018 (inactive). Under PPIC (UniProt P45877) stands 0.262 (inactive); under PDCD10 (UniProt Q9BUL8), -0.037 (inactive); under POLR2M (UniProt P0CAP2), -0.027 (inactive). With PYCR2 (UniProt Q96C36), the log2 fold change is 0.015 (inactive). In the case of PUM1 isoform 3 (UniProt Q14671), the log2 fold change is -0.004 (inactive). Under PHKA2 (UniProt P46019) stands -0.048 (inactive). PI4KB (UniProt Q9UBF8): the log2 fold change is -0.044 (inactive). For the target PEX2 (UniProt P28328), the log2 fold change was 0.043 (inactive). Take PTPN6 isoform 4 (UniProt P29350): the log2 fold change is 0.006 (inactive). Consider PTMA (UniProt P06454), for which the log2 fold change was 0.023 (inactive). The result for PI4K2A (UniProt Q9BTU6) reads -0.009 (inactive); that for PTP4A1 (UniProt Q93096), 0.014 (inactive); that for PPFIA2 (UniProt O75334), 0.069 (inactive).

As to PUF60 isoform 2 (UniProt Q9UHX1), the log2 fold change was 0.026 (inactive). Regarding PRKCSH (UniProt K7ELL7), the log2 fold change was 0.016 (inactive). As to PGRMC1 (UniProt O00264), the log2 fold change was 0.014 (inactive).

In the case of PGLS (UniProt O95336), the log2 fold change is 0.072 (inactive). Turning to PIP4P2 (UniProt Q8N4L2), the log2 fold change was 0.034 (inactive). As to PPIL3 (UniProt Q9H2H8), the log2 fold change was 0.029 (inactive). On to PLA2G4B isoform 6 (UniProt P0C869), for which the log2 fold change was 0.264 (inactive). As to PMS1 (UniProt P54277), the log2 fold change was 0.026 (inactive). The result for POC5 (UniProt Q8NA72) reads 0.02 (inactive). Take PELO (UniProt Q9BRX2): the log2 fold change is 0.02 (inactive). The result for PIK3R2 (UniProt O00459) reads -0.029 (inactive); that for PRKAR2B (UniProt P31323), 0.025 (inactive). PPP2R5C isoform 2 (UniProt Q13362): the log2 fold change was 0.086 (inactive).

PIP4K2B (UniProt P78356): the log2 fold change is 0.073 (inactive). In the case of PRKCA (UniProt P17252), the log2 fold change is 0.087 (inactive). As for POLR2M (UniProt Q6EEV4), the log2 fold change was 0.06 (inactive).

The values are drawn from the supplement of paper PMC10849652.
